# Screens deposited in PubChem by several laboratories.
# In the library only some 1.7% were active in any assay of this set; here they are far more common.
# sEH activator: soluble epoxide hydrolase activators, primary screen, biochemical, human sEH; purified human sEH enzymatic activity, activator screen; activation, % at 2 µM; Bifunctional epoxide hydrolase 2 (Homo sapiens), P34913; 91,000 tested, 0.04% active; in the data active = activation above about 37%
# Target sequence (P34913 whole entry, looked up): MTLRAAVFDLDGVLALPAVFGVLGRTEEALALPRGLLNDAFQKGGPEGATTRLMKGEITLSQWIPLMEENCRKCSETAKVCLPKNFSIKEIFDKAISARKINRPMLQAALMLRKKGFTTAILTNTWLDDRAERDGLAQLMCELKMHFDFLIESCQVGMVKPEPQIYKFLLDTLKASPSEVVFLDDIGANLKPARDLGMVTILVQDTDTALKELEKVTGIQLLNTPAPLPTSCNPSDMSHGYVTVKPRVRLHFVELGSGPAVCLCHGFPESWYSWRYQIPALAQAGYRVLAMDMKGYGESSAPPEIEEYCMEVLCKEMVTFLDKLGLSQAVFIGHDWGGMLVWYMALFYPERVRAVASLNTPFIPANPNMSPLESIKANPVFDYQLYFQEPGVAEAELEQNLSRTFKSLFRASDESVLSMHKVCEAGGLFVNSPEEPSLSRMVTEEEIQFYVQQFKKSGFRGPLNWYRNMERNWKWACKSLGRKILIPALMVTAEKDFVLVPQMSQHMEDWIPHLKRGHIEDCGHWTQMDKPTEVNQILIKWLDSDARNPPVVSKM
# Measles CPE: compounds protecting cells from measles virus cytopathic effect, primary screen, measles RdRp inhibitor project, single point, MLSMR library, absorbance; Measles virus-infected cells, CPE protection; protection (pct of control), % at 4 µM; AID 841, 2007; 140,000 tested, 1.5% active; in the data active = protection mostly above about 24%, no sharp cut-off; inactive = mostly below about 26%
# PTPN22 act: LYP phosphatase activators, primary screen, biochemical, DiFMUP fluorescence, 2 µM; recombinant LYP; 0 = plate median, 100 = signal doubled; activation, % at 2 µM; 96,000 tested, 0.11% active;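 active = activation at 2 µM above a set limit, the mean plus 5 SD, cut at about 37% in these data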
# sEH inh: soluble epoxide hydrolase inhibitors, primary screen, biochemical, human sEH. Bifunctional epoxide hydrolase 2 (Homo sapiens), P34913. recombinant human sEH enzymatic activity assay. inhibition, % at 2 µM. 91,000 tested, 0.34% active; in the data active = inhibition above about 80%
# PTPN22 inh 2: PTPN22 phosphatase inhibitors, primary screen, biochemical, DiFMUP fluorescence, 2 µM; Tyrosine-protein phosphatase non-receptor type 22 (Homo sapiens), Q9Y2R2; inhibition, % at 2 µM; recombinant LYP catalytic domain; AID 640, 2007; 96,000 tested, 0.21% active;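 active = inhibition at 2 µM at or above a set limit, the screen mean plus 3 SD, cut at about 24% in these data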;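 also: 0% = DMSO with enzyme and 100% = enzyme fully blocked by orthovanadate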
# An asterisk follows results filed as active; / = no result given.
SMILES,sEH activator,Measles CPE,PTPN22 act,sEH inh,PTPN22 inh 2
Cc1ccc(-c2nc(N3CCOCC3)sc2C(=O)N2CCCCC2)cc1,/,10.7,/,/,/
Cc1ccc(N2C(=O)Nc3ccc(Br)cc3C2(O)C(=O)NCCCN(C)C)cc1C (stereo unspecified),/,50.0*,/,/,/
COC(=O)c1ccccc1NC(=O)CSc1nc(NC(=O)c2ccccc2)c2c(C)c(C)oc2n1,0.0,25.6,-5.4,-0.6,2.5
COc1ccc(NC(=O)Cn2nnc(-c3ccccc3F)n2)cc1,-1.7,49.0*,17.2,3.2,-13.4
CCOC(=O)c1sc(Nc2cccc(C)c2C)nc1C,0.4,4.2,0.8,2.4,1.8
Nc1cccc(Nc2nc(OC(C(F)(F)F)C(F)(F)F)nc(OC(C(F)(F)F)C(F)(F)F)n2)c1,18.3,41.9*,13.6,-18.4,-13.8
O/N=C/c1ccc(-c2cc(Cl)ccc2Cl)o1,/,42.6*,/,/,/
Cc1ccccc1NC(=O)c1cccc(OCc2c(C)noc2C)c1,1.8,19.6,6.3,-2.2,-2.3
Cc1cnn(C(=O)c2cc(-c3ccccc3)nc3ccccc23)c1,2.5,7.3,7.1,-0.7,-4.8
CC(=O)Nc1ccc(Br)cc1C(=O)C(=O)O,/,10.9,/,/,/
COc1ccc(C2NC(=O)NC(c3ccccc3)=C2c2nc3ccccc3s2)cc1 (stereo unspecified),12.4,28.3*,8.5,-10.3,-5.5
COC(=O)c1ccccc1S(=O)(=O)N1Cc2cc([N+](=O)[O-])ccc2Oc2ccccc21,2.9,9.8,-4.2,0.2,4.8
CCC(OC(=O)C(NC(=O)c1ccccc1)c1ccccc1)C(=O)Nc1cc(C)on1 (stereo unspecified),-5.0,47.0*,-6.8,6.3,4.5
O=C1CC(N2CCCN(C3CC(=O)N(c4ccc(F)cc4)C3=O)CC2)C(=O)N1c1ccc(F)cc1 (stereo unspecified),2.6,55.4*,10.7,-7.1,-12.7
COc1cccc(-c2cc(C(=O)NCCCn3ccnc3)no2)c1,-0.2,8.7,-4.5,-2.1,5.9
Brc1ccc(-c2nnc3n2C2(CCCC2)Cc2ccccc2-3)o1,-8.0,25.5,13.0,9.1,-16.3
COC(=O)c1c(NC(=O)CN2CCN(c3ccccc3)CC2)c2c(C)cccc2n1C,12.1,42.5*,-5.9,-11.7,3.9
O=C(Nc1ccc2c(c1)OCO2)c1ccc(Cl)nc1,-19.1,18.4,3.5,14.4,-1.3
CC(C)/C=N/Nc1nc(-c2ccc(Br)cc2)cs1,/,6.3,/,/,/
O=C(Nc1ccc(NC(=O)C2CC2)nc1)c1cccs1,-2.7,56.7*,-10.1,1.7,8.0
Cc1ccc(S(=O)(=O)Cn2nnnc2C(C)N2CCN(C(=O)c3ccco3)CC2)cc1 (stereo unspecified),5.9,55.8*,-7.6,-7.3,5.4
Cc1cc(C)cc(N2C(=O)CN(Cc3sccc3C)C2=S)c1,/,45.6*,/,/,/
COc1ccc(C2CC(c3ccccc3)=NN2C(=O)CN2N=NC3C(=O)N(c4cccc(F)c4)C(=O)C32)cc1 (stereo unspecified),/,19.8,/,/,/
CC12CCC(C(=O)Nc3ccccc3Cl)(C(Br)C1=O)C2(C)C (stereo unspecified),/,36.3*,/,/,/
Cn1c(NCc2cccc(Br)c2)nc2ccccc21,7.6,3.2,5.3,-13.5,-7.1
SMILES,sEH activator,Measles CPE,PTPN22 act,sEH inh,PTPN22 inh 2
COc1cccc(-c2nc3n(n2)C(c2ccc4c(c2)OCO4)C(C(N)=O)=C(C)N3)c1 (stereo unspecified),-8.4,35.5*,0.9,10.1,-2.5
Cn1cnnc1SCC(=O)Nc1sc2c(c1C#N)CCCCC2,-4.9,32.1*,-8.3,3.0,11.1
O=C(Nc1cccc(C(F)(F)F)c1)c1cccnc1N1CCOCC1,/,7.8,/,/,/
CN(C(=O)c1ccc2c(=O)n3c(nc2c1)CCCCC3)c1ccccc1,-3.1,4.9,-0.6,3.8,-0.2
O=C(c1ccc2c(=O)n3c(nc2c1)CCCCC3)N1CCN(C(c2ccccc2)c2ccccc2)CC1,-9.7,42.4*,-13.5,11.0,13.4
Cc1cccc(OCCNc2cc(N3CCN(CCO)CC3)ccc2[N+](=O)[O-])c1,/,21.2,/,/,/
COc1cc(COc2ccc3c(C)c(Cc4ccccc4)c(=O)oc3c2)cc(OC)c1OC,-3.1,16.0,5.4,2.1,1.0
O/N=C\c1ccc(-c2ccccc2)o1,/,31.5*,/,/,/
COc1cc(COc2ccc3c(C)c(Cc4ccccc4)c(=O)oc3c2C)cc(OC)c1OC,10.7,28.4*,-11.5,-9.8,15.0
Cc1ccc(N/C(C(Cl)=C(Cl)Cl)=C(/Cl)[N+](=O)[O-])c(C)c1,/,9.1,/,/,/
COc1ccc(CCN(Cc2cc3cc(C)c(C)cc3nc2Cl)C(=O)C2CC2)cc1,-1.1,6.6,2.7,1.8,-0.6
N#CCSc1nnc(COc2cccc3ccccc23)n1-c1ccccc1,-7.8,0.4,-5.7,7.5,5.4
COc1ccccc1C(=O)NCCCNc1ccc([N+](=O)[O-])cc1,/,26.6*,/,/,/
O=C(Cc1ccccc1)NNC(=S)Nc1ccc(Cl)cc1,/,19.4*,/,/,/
O=C(Nc1ccc2oc(-c3ccncc3)nc2c1)c1cccs1,-43.9,42.3*,7.0,42.7,-7.1
O=C(O)c1oc2ccccc2c1-n1cccc1,-6.3,27.1*,9.6,4.4,-14.7
CC(C)(C)OC(=O)N1CCC(c2c(C(=O)O)cnn2-c2ccccc2)CC1,/,31.7*,2.7,/,-5.0
CC1Cc2ccccc2N1C(=O)CSc1nnc(Cc2ccccc2)n1CCc1ccccc1 (stereo unspecified),-13.1,11.9,-9.4,14.4,8.1
Oc1ccc(-c2n[nH]c(=S)n2-c2ccc3c(c2)OCCO3)c(O)c1,/,59.7*,/,/,/
Cc1nnc(SCC(=O)NCc2ccccc2)[nH]c1=O,2.3,55.1*,-7.8,-4.4,8.6
O=C(NNC(=O)c1ccc2ccccc2c1O)c1ccccc1Cl,11.3,12.3,-20.1,-7.7,24.3*
CCOC(=O)NC(NCc1ccccc1)(C(F)(F)F)C(F)(F)F,/,43.7*,/,/,/
Cc1ccc2nc(-c3cccc(NC(=O)c4ccc5c(c4)OCCO5)c3)oc2c1,-4.7,8.2,-5.0,4.3,3.2
COc1ccccc1-c1cnnc(N/N=C/c2ccc(-c3cccc(Br)c3)o2)n1,-3.2,4.9,-31.0,5.6,31.4*
CC(C)(C)NC(=O)CSc1nc2ccc(NC(=O)CSc3nnnn3Cc3ccccc3)cc2s1,-77.5,43.9*,2.3,77.8,-2.4
SMILES,sEH activator,Measles CPE,PTPN22 act,sEH inh,PTPN22 inh 2
O=C(CCl)Nc1ccccc1Sc1ccccc1,8.0,45.7*,19.5,-9.9,-20.0
C/C(=N\NC(=O)CC1N=C(Cc2ccccc2)NNC1=O)c1ccc(C)cc1 (stereo unspecified),-12.2,4.8,2.9,15.3,0.0
CCOC(=O)C1(N(CC)CC)Sc2cc(C)ccc2NC1=O (stereo unspecified),-12.7,2.9,-0.7,12.9,-0.8
O=[N+]([O-])c1cccc(-n2nnnc2CN2CCCCCC2)c1,14.2,33.2*,4.6,-10.5,0.8
Cn1c(-c2ccc(N)cc2)nc2ccccc21,1.3,21.8*,-13.4,-0.8,9.8
CCOC(=O)c1ccc(NC(=S)NC2CCCC2)cc1,/,44.0*,/,/,/
CCCNC(=O)c1c(N)n(-c2cccc(OC)c2)c2nc3ccccc3nc12,13.5,8.1,-7.2,-13.4,5.8
C=C(C)C(=O)OC1(C(F)(F)F)Oc2cc(C)ccc2NC1=O (stereo unspecified),40.6*,8.8,11.3,-41.1,-7.2
